# Source: PubChem BioAssay (EPA / NIEHS)
# Inconclusive results are not listed. Activity calls are given as the source filed them. How the source made its calls: active means hit-call score of the fitted dose curve at least 0.9, where 1 is the maximum; inconclusive means response in the unintended direction; inactive means score below 0.9.
# Assays:
# [1] = biological target: human Peripheral-type Benzodiazepine Receptor (PBR), TSPO (gene 706) (UniProt P30536); test: NVS_MP_hPBR: NovaScreen (NVS) Membrane Protein Assay for human Peripheral-type Benzodiazepine Receptor (PBR) (AID 2283331);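 further: hits reduce radioligand binding relative to DMSO baseline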
# How it was run: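 Using human colon-derived membranes, this one-endpoint binding test reads radioligand loss by scintillation after 1 h. Screening started at 25 uM in duplicate, with positive and negative controls on every plate, and actives moved to dose series.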
# [2] = biological target: bovine Estrogen Receptor (ER), ESR1 (gene 407238) (UniProt P49884); test: NVS_NR_bER: NovaScreen (NVS) Nuclear Receptor Binding Assay for bovine Estrogen Receptor (ER) (AID 2283345);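 further: actives lower the bound radioligand count which means they displace the ER ligand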
# How it was run: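 Scintillation counting of displaced radioligand gave the readout; bovine uterine membrane extract supplied the receptor. Measured 18 h post-dose, normalized to DMSO baseline. Single 25 uM duplicate screen preceded concentration-response follow-up.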
# [3] = biological target: Estrogen receptor (Homo sapiens) (UniProt P03372); test: OT_ER_ERaERa_1440: Odyssey Thera (OT) 24-hour HEK293T Protein-Complementation Assay for Estrogen Receptor-alpha/-alpha Homodimer (AID 2283349);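 further: hits raise fluorescence above DMSO for agonists and antagonists alike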
# How it was run: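 Stably transfected HEK293T; ERα LBD homodimer PCA. 24 h dosing, fluorescence intensity read, gain-of-signal vs DMSO.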
# [4] = biological target: rat Peripheral-type Benzodiazepine Receptor (PBR), Tspo (gene 24230) (UniProt P16257); test: NVS_MP_rPBR: NovaScreen (NVS) Membrane Protein Assay for rat Peripheral-type Benzodiazepine Receptor (PBR) (AID 2283335)
# How it was run: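 Competitive displacement of specific radioligand from rat kidney membrane PBR, read by filtration and scintillation after 1 h. Compounds first tested at 25 uM in duplicate, then in concentration series; signal loss relative to DMSO.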
# NCBI gene 100848466 = test: NVS_NR_bPR: NovaScreen (NVS) Nuclear Receptor Binding Assay for bovine Progextron Receptor (PR) (AID 2283343)
# How it was run: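 Steps: bovine uterine membranes were dosed with chemical alongside radioligand, incubated 18 hours, then radiodetected by scintillation counting. Initial testing used 25 uM in duplicate; confirmed actives were rerun as concentration series.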
# [5] = biological target: Estrogen receptor (Homo sapiens) (UniProt P03372); test: OT_ER_ERaERa_0480: Odyssey Thera (OT) 8-hour HEK293T Protein-Complementation Assay for Estrogen Receptor-alpha/-alpha Homodimer (AID 2283351);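 further: rise in fluorescence from reassembled reporter fragments on ERα LBD homodimer in nucleus or whole cell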
# How it was run: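 Cells were treated for 8 hours, then imaged on a laser scanning plate cytometer. Complementation of reporter fragments fused to the human ERα ligand-binding domain (residues 310-547) in HEK293T gave fluorescence, and gain of signal over vehicle was fitted.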
# [6] = biological target: Estrogen receptor (Homo sapiens) + Estrogen receptor beta (Homo sapiens) (UniProt P03372+Q92731); test: OT_ER_ERaERb_0480: Odyssey Thera (OT) 8-hour HEK293T Protein-Complementation Assay for Estrogen Receptor-alpha/-beta Heterodimer (AID 2283352)
# How it was run: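 HEK293T protein-fragment complementation assay of ER-alpha/ER-beta LBD heterodimerisation, read 8 h after dosing. Mean nuclear/cytoplasmic fluorescence intensity measured by laser scanning cytometry; gain of signal fitted relative to DMSO.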
# [7] = biological target: Androgen Receptor/SRC-1 Co-activator, AR (gene 367) (UniProt P10275); test: OT_AR_ARSRC1_0960: Odyssey Thera (OT) 16-hour HEK293T Protein-Complementation Assay for Androgen Receptor/SRC-1 Co-activator (AID 2283353);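 further: actives raise the signal above DMSO so potency reflects increased AR and SRC-1 complex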
# How it was run: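 Stable HEK293T line carries AR and SRC-1 each linked to a Venus fragment; chemicals are applied for 16 h, cells imaged at two wavelengths, and the 488 nm nucleus/cytoplasm ratio is taken as the signal, rising relative to DMSO.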
# [8] = biological target: Estrogen receptor (Homo sapiens) (UniProt P03372); test: NVS_NR_hER: NovaScreen (NVS) Nuclear Receptor Binding Assay for human Estrogen Receptor (ER) (AID 2283348)
# How it was run: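 Radiodetection of ligand displacement in a lysate-based, cell-free format using MCF7 extracts, read at 18 hours. Duplicate 25 uM primary testing, then concentration series for actives.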
# [9] = biological target: Bile acid receptor (Homo sapiens) (UniProt Q96RI1); test: NVS_NR_hFXR_Antagonist: NovaScreen (NVS) Nuclear Receptor Binding Assay for human Farnesoid X Receptor Antagonism (FXR) (AID 2283350)
# How it was run: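 Antagonist-format time-resolved FRET binding assay with extracted human receptor protein, read 1 hour after compound addition. Compounds first screened at 25 uM in duplicate, then actives tested in concentration series, with loss of signal relative to DMSO.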
# [10] = biological target: human Androgen Receptor (AR), AR (gene 367) (UniProt P10275); test: NVS_NR_hAR: NovaScreen (NVS) Nuclear Receptor Binding Assay for human Androgen Receptor (AR) (AID 2283332)
# How it was run: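 Actives from a duplicate 25 uM single-point screen went on to concentration series. Read-out after 20 h was scintillation counting of displaced radioligand in LnCAP extract, with DMSO as baseline.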
# [11] = biological target: chimpanzee Androgen Receptor (AR), AR (gene 747460) (UniProt O97775); test: NVS_NR_cAR: NovaScreen (NVS) Nuclear Receptor Binding Assay for chimpanzee Androgen Receptor (AR) (AID 2283346);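 further: radioligand displacement from AR measured by scintillation counting in a cell-free assay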
# How it was run: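 Cell-free radioligand displacement using receptor protein extracted from Sf9/Sf21 cells; bound radioligand measured by scintillation counting 72 hours after chemical dosing. Loss of signal versus DMSO baseline indicates binding; primary screen single-concentration in duplicate at 25 uM, actives followed in concentration series.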
# [12] = biological target: bovine Gamma-Aminobutyric Acid Type A Receptor Agonist (GABAR Agonist), GABRA1 (gene 780973) (UniProt P08219); test: NVS_LGIC_bGABAR_Agonist: NovaScreen (NVS) Ligand-Gated Ion Channel Assay for bovine Gamma-Aminobutyric Acid Type A Receptor Agonist (GABAR Agonist) (AID 2283338)
# How it was run: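 Radioligand binding to bovine cerebellar membranes in agonist format, read by filter-based scintillation counting after 1 h. Primary screen in duplicate at 25 uM, with actives followed in concentration series. Gain of signal versus DMSO.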
# [13] = test system: guinea pig Histamine Receptor (H2), gene 100729734; test: NVS_GPCR_gH2: NovaScreen (NVS) G Protein-Coupled Receptor Assay for guinea pig Histamine Receptor (H2) (AID 2283342)
# How it was run: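 Guinea pig striatal membrane preparation with specific radioligand; bound counts measured by filtration and scintillation 1 h post-dosing, DMSO as baseline. Chemicals passing a 25 uM duplicate screen were titrated to a 50 uM maximum.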
# [14] = biological target: Bile acid receptor (Homo sapiens) (UniProt Q96RI1); test: NVS_NR_hFXR_Agonist: NovaScreen (NVS) Nuclear Receptor Binding Assay for human Farnesoid X Receptor Agonism (FXR) (AID 2283347)
# How it was run: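 Agonist-mode FXR assay read by time-resolved FRET 1 h after compound addition, using isolated human receptor protein without cells. Duplicate 25 uM single-point primary screen, concentration series for confirmed actives; DMSO as baseline.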
# Sequence of rat Peripheral-type Benzodiazepine Receptor (PBR), Tspo (gene 24230) (P16257 whole entry, looked up): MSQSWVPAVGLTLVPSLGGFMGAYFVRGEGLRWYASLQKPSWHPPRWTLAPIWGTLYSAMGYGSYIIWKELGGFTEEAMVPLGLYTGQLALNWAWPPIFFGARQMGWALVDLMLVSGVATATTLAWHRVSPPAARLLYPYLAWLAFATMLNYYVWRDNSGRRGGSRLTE
# Sequence of Androgen Receptor/SRC-1 Co-activator, AR (gene 367) (P10275 whole entry, looked up, the tested form may be a part): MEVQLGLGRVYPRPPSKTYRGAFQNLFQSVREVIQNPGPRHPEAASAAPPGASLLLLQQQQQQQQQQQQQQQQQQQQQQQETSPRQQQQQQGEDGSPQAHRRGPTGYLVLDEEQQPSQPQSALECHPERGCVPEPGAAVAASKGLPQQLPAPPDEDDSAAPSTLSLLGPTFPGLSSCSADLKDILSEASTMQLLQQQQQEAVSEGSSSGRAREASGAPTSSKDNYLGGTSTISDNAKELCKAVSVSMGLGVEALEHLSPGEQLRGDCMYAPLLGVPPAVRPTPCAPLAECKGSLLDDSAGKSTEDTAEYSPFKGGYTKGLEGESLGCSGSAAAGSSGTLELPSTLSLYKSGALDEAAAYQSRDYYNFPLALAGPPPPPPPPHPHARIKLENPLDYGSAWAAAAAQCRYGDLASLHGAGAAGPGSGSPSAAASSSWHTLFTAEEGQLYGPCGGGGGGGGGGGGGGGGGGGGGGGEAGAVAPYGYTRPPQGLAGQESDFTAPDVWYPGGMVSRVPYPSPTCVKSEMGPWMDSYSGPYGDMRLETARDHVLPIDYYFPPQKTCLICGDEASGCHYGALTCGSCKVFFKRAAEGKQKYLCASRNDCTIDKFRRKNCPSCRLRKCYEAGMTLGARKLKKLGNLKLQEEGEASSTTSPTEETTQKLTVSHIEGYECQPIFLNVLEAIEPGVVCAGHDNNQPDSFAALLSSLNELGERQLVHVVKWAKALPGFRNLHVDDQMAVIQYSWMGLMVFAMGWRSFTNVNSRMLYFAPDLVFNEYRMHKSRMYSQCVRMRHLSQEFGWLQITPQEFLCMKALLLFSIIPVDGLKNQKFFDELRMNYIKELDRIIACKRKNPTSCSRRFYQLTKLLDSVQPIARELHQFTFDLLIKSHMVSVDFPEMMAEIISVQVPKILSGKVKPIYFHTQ
# Sequence of Estrogen receptor (Homo sapiens) (P03372 whole entry, looked up, the tested form may be a part): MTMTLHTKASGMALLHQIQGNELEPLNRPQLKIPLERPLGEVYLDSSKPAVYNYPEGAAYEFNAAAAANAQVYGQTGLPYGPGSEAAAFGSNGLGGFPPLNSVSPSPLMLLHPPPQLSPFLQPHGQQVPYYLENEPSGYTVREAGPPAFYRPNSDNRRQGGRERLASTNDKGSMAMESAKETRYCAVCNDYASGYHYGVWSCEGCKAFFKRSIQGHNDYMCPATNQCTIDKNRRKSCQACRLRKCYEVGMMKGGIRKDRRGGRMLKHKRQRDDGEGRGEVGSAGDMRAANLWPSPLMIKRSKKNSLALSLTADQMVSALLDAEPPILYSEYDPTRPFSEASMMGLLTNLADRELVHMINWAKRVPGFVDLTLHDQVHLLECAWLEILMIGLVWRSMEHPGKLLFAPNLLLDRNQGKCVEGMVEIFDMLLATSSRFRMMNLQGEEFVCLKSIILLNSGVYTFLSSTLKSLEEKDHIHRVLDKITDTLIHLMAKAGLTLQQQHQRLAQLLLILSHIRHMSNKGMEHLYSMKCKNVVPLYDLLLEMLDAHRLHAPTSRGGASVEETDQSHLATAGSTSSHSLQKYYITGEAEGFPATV
# Sequence of Estrogen receptor (Homo sapiens) + Estrogen receptor beta (Homo sapiens) (P03372 whole entry, looked up, the tested form may be a part): as above
# Sequence of Estrogen receptor (Homo sapiens) + Estrogen receptor beta (Homo sapiens) (Q92731 whole entry, looked up, the tested form may be a part): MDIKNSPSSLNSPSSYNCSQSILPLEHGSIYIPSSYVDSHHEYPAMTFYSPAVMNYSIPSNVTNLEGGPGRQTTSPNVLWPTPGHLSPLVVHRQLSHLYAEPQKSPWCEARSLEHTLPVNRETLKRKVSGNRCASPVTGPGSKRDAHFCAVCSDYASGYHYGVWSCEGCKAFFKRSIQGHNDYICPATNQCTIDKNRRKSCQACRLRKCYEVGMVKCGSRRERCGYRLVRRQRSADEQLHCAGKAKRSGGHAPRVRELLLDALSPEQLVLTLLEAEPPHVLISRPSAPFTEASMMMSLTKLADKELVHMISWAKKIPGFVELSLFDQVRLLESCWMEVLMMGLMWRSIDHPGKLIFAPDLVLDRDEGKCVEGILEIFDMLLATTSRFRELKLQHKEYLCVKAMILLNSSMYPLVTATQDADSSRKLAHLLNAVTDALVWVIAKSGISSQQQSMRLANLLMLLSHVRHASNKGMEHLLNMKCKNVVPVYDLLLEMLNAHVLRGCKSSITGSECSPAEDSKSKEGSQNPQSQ
# Sequence of chimpanzee Androgen Receptor (AR), AR (gene 747460) (O97775 whole entry, looked up): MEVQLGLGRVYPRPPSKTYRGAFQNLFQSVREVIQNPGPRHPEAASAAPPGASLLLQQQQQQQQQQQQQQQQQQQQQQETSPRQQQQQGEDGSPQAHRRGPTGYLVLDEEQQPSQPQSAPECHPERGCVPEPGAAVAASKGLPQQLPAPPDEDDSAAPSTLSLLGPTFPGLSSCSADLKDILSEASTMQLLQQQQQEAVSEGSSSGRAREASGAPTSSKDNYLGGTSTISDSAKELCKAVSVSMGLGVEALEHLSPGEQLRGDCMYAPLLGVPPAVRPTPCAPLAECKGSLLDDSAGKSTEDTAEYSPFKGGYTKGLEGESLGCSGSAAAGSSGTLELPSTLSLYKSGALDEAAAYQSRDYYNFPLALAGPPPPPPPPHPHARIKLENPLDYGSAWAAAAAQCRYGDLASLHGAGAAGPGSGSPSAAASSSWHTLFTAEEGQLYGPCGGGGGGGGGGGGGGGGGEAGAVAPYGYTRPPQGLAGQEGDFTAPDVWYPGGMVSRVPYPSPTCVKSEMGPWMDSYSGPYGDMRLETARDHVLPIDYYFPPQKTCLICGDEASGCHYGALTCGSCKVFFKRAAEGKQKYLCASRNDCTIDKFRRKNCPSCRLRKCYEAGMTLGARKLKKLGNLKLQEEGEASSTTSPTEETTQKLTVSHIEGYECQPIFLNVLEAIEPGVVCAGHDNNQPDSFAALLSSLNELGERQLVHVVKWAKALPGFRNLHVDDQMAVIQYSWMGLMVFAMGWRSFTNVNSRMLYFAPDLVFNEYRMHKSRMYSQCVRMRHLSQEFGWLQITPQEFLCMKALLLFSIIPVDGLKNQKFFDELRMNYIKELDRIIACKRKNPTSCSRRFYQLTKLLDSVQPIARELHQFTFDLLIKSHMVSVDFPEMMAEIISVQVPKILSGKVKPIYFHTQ
# Sequence of Bile acid receptor (Homo sapiens) (Q96RI1 whole entry, looked up): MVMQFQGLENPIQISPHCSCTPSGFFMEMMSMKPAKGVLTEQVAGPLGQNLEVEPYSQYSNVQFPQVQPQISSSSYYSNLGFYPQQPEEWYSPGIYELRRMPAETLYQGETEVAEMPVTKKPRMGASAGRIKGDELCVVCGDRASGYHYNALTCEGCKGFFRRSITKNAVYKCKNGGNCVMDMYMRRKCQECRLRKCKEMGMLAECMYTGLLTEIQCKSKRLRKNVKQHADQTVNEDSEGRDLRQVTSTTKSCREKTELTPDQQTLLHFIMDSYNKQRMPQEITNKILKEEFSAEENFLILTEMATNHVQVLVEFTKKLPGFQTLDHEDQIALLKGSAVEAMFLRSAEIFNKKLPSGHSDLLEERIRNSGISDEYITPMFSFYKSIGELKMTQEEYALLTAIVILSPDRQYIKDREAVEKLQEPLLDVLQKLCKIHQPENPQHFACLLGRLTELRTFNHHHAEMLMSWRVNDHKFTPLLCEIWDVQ
# Sequence of human Peripheral-type Benzodiazepine Receptor (PBR), TSPO (gene 706) (P30536 whole entry, looked up): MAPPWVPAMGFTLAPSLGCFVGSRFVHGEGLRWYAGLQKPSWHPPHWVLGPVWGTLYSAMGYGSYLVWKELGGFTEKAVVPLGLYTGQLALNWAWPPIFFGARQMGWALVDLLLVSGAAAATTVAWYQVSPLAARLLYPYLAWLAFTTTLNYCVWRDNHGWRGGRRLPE
# Sequence of bovine Estrogen Receptor (ER), ESR1 (gene 407238) (P49884 whole entry, looked up): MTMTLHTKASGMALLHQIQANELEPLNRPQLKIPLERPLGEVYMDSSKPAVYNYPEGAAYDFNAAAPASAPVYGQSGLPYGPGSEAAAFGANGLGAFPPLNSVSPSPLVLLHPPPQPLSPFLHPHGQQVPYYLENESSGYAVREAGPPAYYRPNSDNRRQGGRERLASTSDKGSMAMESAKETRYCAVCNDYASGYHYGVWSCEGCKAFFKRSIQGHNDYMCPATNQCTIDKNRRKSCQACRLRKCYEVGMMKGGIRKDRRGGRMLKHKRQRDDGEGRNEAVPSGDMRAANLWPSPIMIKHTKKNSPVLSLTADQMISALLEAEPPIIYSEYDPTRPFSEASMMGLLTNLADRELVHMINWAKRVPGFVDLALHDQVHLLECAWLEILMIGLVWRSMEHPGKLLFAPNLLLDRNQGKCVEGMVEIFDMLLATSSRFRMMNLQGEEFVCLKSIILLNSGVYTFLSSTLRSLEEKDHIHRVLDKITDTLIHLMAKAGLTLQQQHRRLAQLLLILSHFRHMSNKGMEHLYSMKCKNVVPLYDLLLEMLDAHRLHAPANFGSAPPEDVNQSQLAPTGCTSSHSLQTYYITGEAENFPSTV
smiles,measurement,setting,value
CN=C=S,outcome,[1],inactive
same,outcome,[2],inactive
same,outcome,[3],inactive
COC(=O)c1c(C(F)F)nc(C(F)(F)F)c(C2=NCCS2)c1CC(C)C,outcome,[1],inactive
same,AC50,[4],0.484 µM (active)
same,outcome,NCBI gene 100848466,inactive
same,outcome,[3],inactive
same,outcome,[5],inactive
same,AC50,[6],17.2 µM (active)
same,outcome,[7],inactive
CC1(C)C(C(=O)OC(C#N)c2cccc(Oc3ccccc3)c2)C1(C)C (stereo not given),outcome,[1],inactive
same,outcome,[4],inactive
same,outcome,[3],inactive
same,outcome,[6],inactive
COCC(=O)N(c1c(C)cccc1C)C(C)C(=O)OC (stereo not given),outcome,[1],inactive
same,AC50,[4],25 µM (active)
same,outcome,NCBI gene 100848466,inactive
same,outcome,[3],inactive
same,outcome,[6],inactive
Clc1nc(Cl)nc(Nc2ccccc2Cl)n1,AC50,[1],14.9 µM (active)
same,AC50,[4],1.3 µM (active)
same,outcome,[3],inactive
same,outcome,[6],inactive
OC(c1ccc(Cl)cc1)(c1ccc(Cl)cc1)C(Cl)(Cl)Cl,outcome,[1],inactive
same,outcome,[4],inactive
same,outcome,[2],inactive
same,outcome,[8],inactive
same,outcome,[3],inactive
same,outcome,[9],inactive
same,AC50,[6],11.8 µM (active)
CNC(=O)Oc1cccc2ccccc12,AC50,[4],25 µM (active)
same,outcome,[8],inactive
same,outcome,[3],inactive
CC1(C)CCC(=Cc2ccc(Cl)cc2)C1(O)Cn1cncn1 (stereo not given),AC50,[10],0.955 µM (active)
same,AC50,[11],0.672 µM (active)
same,outcome,[3],inactive
same,outcome,[6],inactive
same,AC50,[7],16.3 µM (active)
CCOP(=S)(OCC)Oc1nc(Cl)n(C(C)C)n1,outcome,[1],inactive
same,AC50,[4],12.9 µM (active)
same,outcome,[3],inactive
same,outcome,[5],inactive
CC(C)NC(=O)N1CC(=O)N(c2cc(Cl)cc(Cl)c2)C1=O,AC50,[1],8.8 µM (active)
same,AC50,[4],13.3 µM (active)
same,outcome,[3],inactive
same,outcome,[5],inactive
COP(=S)(OC)SCn1nnc2ccccc2c1=O,AC50,[1],17.5 µM (active)
same,AC50,[10],10.9 µM (active)
same,AC50,[4],13.6 µM (active)
same,AC50,[11],16.1 µM (active)
same,outcome,[3],inactive
same,outcome,[5],inactive
same,outcome,[6],inactive
same,outcome,[7],inactive
Cc1ccc(N=CN(C)C=Nc2ccc(C)cc2C)c(C)c1,outcome,[3],inactive
C=C(C)CN(CC)c1c([N+](=O)[O-])cc(C(F)(F)F)cc1[N+](=O)[O-],outcome,[11],inactive
same,outcome,[3],inactive
same,outcome,[5],inactive
same,AC50,[6],50 µM (active)
Nc1c(Cl)c(F)nc(OCC(=O)O)c1Cl,outcome,[3],inactive
same,outcome,[6],inactive
same,outcome,[7],inactive
COC(=O)NS(=O)(=O)c1ccc(N)cc1,outcome,[3],inactive
same,outcome,[6],inactive
Nc1cnn(-c2ccccc2)c(=O)c1Cl,outcome,[12],inactive
same,outcome,[8],inactive
same,outcome,[3],inactive
same,outcome,[6],inactive
COc1cc(Cl)c(OC)cc1Cl,outcome,[3],inactive
same,outcome,[6],inactive
CS(=O)(=O)c1cc(C(F)(F)F)ccc1C(=O)c1cnoc1C1CC1,outcome,[2],inactive
same,outcome,[3],inactive
same,outcome,[6],inactive
CCCC(=NOCC)C1=C(O)CC(CC(C)SCC)CC1=O (stereo not given),outcome,[3],inactive
same,outcome,[6],inactive
Cc1cnc(C2=NC(C)(C(C)C)C(=O)N2)c(C(=O)O)c1 (stereo not given),outcome,[3],inactive
same,outcome,[6],inactive
same,outcome,[7],inactive
COP(=O)(OC)O/C(C)=C/C(=O)N(C)C,outcome,[3],inactive
same,outcome,[6],inactive
CC(C)N1C(=O)N(c2ccccc2)CSC1=NC(C)(C)C,outcome,[3],inactive
same,outcome,[6],inactive
same,AC50,[7],62.9 µM (active)
CCOc1nc(C(Cl)(Cl)Cl)ns1,outcome,[3],inactive
same,outcome,[6],inactive
O=C(O)c1c(Cl)ccc2cc(Cl)cnc12,outcome,[3],inactive
same,outcome,[6],inactive
CCNC(=O)NC(=O)C(C#N)=NOC,outcome,[3],inactive
same,outcome,[9],inactive
C=CCOC(=O)C(C)(C)OC(=O)c1cc(-n2c(=O)cc(C(F)(F)F)n(C)c2=O)ccc1Cl,outcome,[3],inactive
same,outcome,[6],inactive
Clc1cccc(C(Cl)(Cl)Cl)n1,outcome,[3],inactive
same,outcome,[6],inactive
same,outcome,[7],inactive
CC(C)N1C(=O)c2ccccc2NS1(=O)=O,outcome,[3],inactive
COC(=O)NC(=S)Nc1ccccc1NC(=S)NC(=O)OC,outcome,[3],inactive
same,outcome,[6],inactive
Nc1c(Cl)c(Cl)nc(C(=O)O)c1Cl,outcome,[3],inactive
same,outcome,[5],inactive
same,outcome,[6],inactive
Cc1cc(C)nc(Nc2ccccc2)n1,outcome,[3],inactive
same,outcome,[5],inactive
CS(=O)(=O)c1ccc(C(=O)C2C(=O)CCCC2=O)c([N+](=O)[O-])c1,AC50,[11],17.6 µM (active)
same,outcome,[3],inactive
same,outcome,[6],inactive
CCOc1cc(C(C)(C)C)ccc1C1COC(c2c(F)cccc2F)=N1 (stereo not given),outcome,[3],inactive
same,outcome,[6],inactive
same,AC50,[7],20.1 µM (active)
CNC(=O)N(C)c1nnc(C(C)(C)C)s1,outcome,[3],inactive
same,outcome,[6],inactive
CC(C)Nc1nc(Cl)nc(NC(C)C)n1,outcome,[3],inactive
same,outcome,[6],inactive
N#CN=C1SCCN1Cc1ccc(Cl)nc1,outcome,[3],inactive
same,outcome,[5],inactive
CC1(C)CON(Cc2ccccc2Cl)C1=O,outcome,[3],inactive
same,outcome,[5],inactive
same,outcome,[6],inactive
COCc1cnc(C2=NC(C)(C(C)C)C(=O)N2)c(C(=O)O)c1 (stereo not given),outcome,[3],inactive
same,AC50,[9],30.3 µM (active)
same,outcome,[6],inactive
same,outcome,[7],inactive
CN/C(=N\[N+](=O)[O-])NCc1cnc(Cl)s1,outcome,[3],inactive
same,outcome,[6],inactive
O=P(O)(O)CCCl,outcome,[3],inactive
CSC(=O)c1c(C(F)F)nc(C(F)(F)F)c(C(=O)SC)c1CC(C)C,outcome,[13],inactive
same,AC50,[3],47.1 µM (active)
same,outcome,[5],inactive
same,AC50,[6],31.9 µM (active)
O=c1n(Cl)c(=O)n(Cl)c(=O)n1Cl,outcome,[2],inactive
same,outcome,[3],inactive
same,outcome,[5],inactive
CC(C)C1(C)N=C(c2ncccc2C(=O)O)NC1=O (stereo not given),outcome,[3],inactive
same,outcome,[9],inactive
CCOc1nc(F)cc2nc(S(=O)(=O)Nc3c(Cl)cccc3Cl)nn12,outcome,[14],inactive
same,outcome,[3],inactive
same,outcome,[6],inactive
CCC(C)n1c(=O)[nH]c(C)c(Br)c1=O (stereo not given),outcome,[3],inactive
same,outcome,[5],inactive
same,outcome,[6],inactive
COc1cc(OC)nc(NC(=O)NS(=O)(=O)c2ncccc2OCC(F)(F)F)n1,outcome,[3],inactive
same,outcome,[6],inactive
CCSC(=O)N1CCCCCC1,outcome,[8],inactive
same,outcome,[3],inactive
same,outcome,[5],inactive
same,outcome,[6],inactive
